According to PubChem BioAssay:
Records with an inconclusive call do not appear. Activity calls are given as the source filed them. Unless noted, cut-off not given; nearly all actives show AC50 up to about 26 µM.

What was measured:
[1] = growth inhibition of DIPG glioma cells, dose response, cell-based, SU-DIPG-XVII, MIPE5.0, CellTiter-Glo, qHTS (AID 1347060); conditions: SU-DIPG-XVII viability, CellTiter-Glo ATP luminescence;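 on AC50: cells exposed to compound for 48 hours before viability readout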
[2] = growth inhibition of DIPG glioma cells, dose response, cell-based, SU-DIPG-XIII, MIPE5.0, CellTiter-Glo, qHTS (AID 1347064; cut-off not given, nearly all actives have AC50 up to about 23 µM;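 on AC50: cells exposed to compound for 48 hours before the viability read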); conditions: SU-DIPG-XIII viability, CellTiter-Glo ATP luminescence
[3] = viability loss in pontine glioma line – cell-based, SU-DIPG-XXV, MIPE5.0, CellTiter-Glo, qHTS, dose response (AID 1347065); conditions: CellTiter-Glo ATP luminescence;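 further: cells exposed to compound for 48 hours before ATP readout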
[4] = SU-DIPG-VI glioma cell viability, MIPE4.0 library, CellTiter-Glo luminescence, qHTS (AID 1347066; cut-off not given, nearly all actives have AC50 up to about 30 µM;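 further: cells exposed to compound for 48 hours before readout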); conditions: CellTiter-Glo ATP luminescence
[5] = JHH-DIPG-1 glioma cell viability, MIPE5.0 library, CellTiter-Glo luminescence, qHTS (AID 1347067); conditions: JHH-DIPG-1 glioma viability, CellTiter-Glo ATP luminescence;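 further: cells exposed to compound for 48 hours before readout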
[6] = SU-DIPG-XXV glioma cell viability, MIPE5.0 library, qHTS (AID 1347068; cut-off not given, nearly all actives have IC50 up to about 30 µM)
[7] = sensitizers of A549 cells to miR-34 induction, primary screen, imaging, A549 dox-inducible miR-34, nuclei and caspase counts (AID 1347080;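 active means compounds whose cell count with miR-34 switched on is under 0.7 times the count with it off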); conditions: A549 miR-34 inducible, Hoechst nuclei count, 48 h
[8] = survival rescue of mitochondrial mutant cells in low glucose, primary screen, MELAS cybrids, Rieske KO mouse fibroblasts, CellTiter-Glo (AID 1508586;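 active means mean z-score across replicates of 1.96 or higher in either the MELAS or the Rieske mutant cell line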;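 further: z relative to plate mean and SD of compound and empty wells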)
[9] = ovarian cancer cell viability with rucaparib, profiling panel, oncology-focused library, rucaparib conditional (AID 1508598;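 active means normalized viability below 100% at a tested concentration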); conditions: patient-derived ovarian cancer cells, CellTiter-Glo viability, 144 h, stronger effect = lower value
[10] = stronger effect = lower value, cell number ratio, induced over uninduced
[11] = measured here: relative caspase fold change +Dox/-Dox
[12] = measured here: total cells with miR-34 induction, stronger effect = lower value
[13] = measured here: total cells without miR-34 induction
[14] = MELAS cybrid survival, CellTiter-Glo 48 h, stronger effect = higher value
[15] = Rieske KO mouse fibroblast survival, CellTiter-Glo 72 h

Cc1cc(-c2ccc(CC(=O)Nc3ccc(-c4cccnc4)cc3)cc2)ccn1
outcome [1]: inactive | outcome [2]: inactive | outcome [3]: inactive | outcome [4]: inactive | outcome [5]: inactive | outcome [6]: inactive | fold change [7, 10]: 0.957 (inactive) | fold change [7, 11]: 0.839 | cell count [7, 12]: 7810 | cell count [7, 13]: 8160 | z-score [8, 14]: -0.327 (inactive) | z-score [8, 15]: -0.153

O=C(O)/C(S)=C/c1ccc(I)cc1
outcome [1]: inactive | outcome [2]: inactive | outcome [3]: inactive

CCC[C@H](NC(=O)[C@@H]1[C@H]2CCC[C@H]2CN1C(=O)[C@@H](NC(=O)[C@@H](NC(=O)c1cnccn1)C1CCCCC1)C(C)(C)C)C(=O)C(=O)NC1CC1
outcome [1]: inactive | outcome [2]: inactive | outcome [3]: inactive | outcome [4]: inactive | AC50 [5]: 18.6 µM (active) | outcome [6]: inactive

O=c1sn(-c2cccc3ccccc23)c(=O)n1Cc1ccccc1
AC50 [1]: 23.5 µM (active) | AC50 [2]: 13.2 µM (active) | AC50 [3]: 14.8 µM (active) | AC50 [5]: 3.72 µM (active)

NC(=O)c1cccc2c(NC(CN3CCC3)c3ccc(Cl)c(C(F)(F)F)c3)ncnc12 (centres undefined)
AC50 [1]: 11.8 µM (active) | AC50 [2]: 3.72 µM (active) | AC50 [3]: 2.95 µM (active) | AC50 [5]: 11.8 µM (active)

COc1cc(-c2nn(C3CCC(N4CCN(C(C)=O)CC4)CC3)c3ncnc(N)c23)ccc1NC(=O)c1cc2ccccc2n1C (centres undefined)
AC50 [1]: 3.72 µM (active) | AC50 [2]: 7.42 µM (active) | AC50 [3]: 4.17 µM (active) | outcome [4]: inactive | AC50 [5]: 7.42 µM (active) | outcome [6]: inactive

Cc1cc(-c2cc(OC(=O)c3ccccc3)ccc2Cl)cc2nnc(Nc3ccc(OCCN4CCCC4)cc3)nc12
AC50 [1]: 5.12 µM (active) | AC50 [2]: 7.23 µM (active) | AC50 [3]: 5.12 µM (active) | AC50 [5]: 5.12 µM (active)

Cc1cc(C(=O)Nc2cc(Nc3ccc4c(/C=C/c5ccccn5)n[nH]c4c3)ccc2F)n(C)n1
AC50 [1]: 8.33 µM (active) | AC50 [2]: 7.42 µM (active) | AC50 [3]: 3.72 µM (active) | AC50 [5]: 16.6 µM (active)

O=C(NO)c1cnc(N2C[C@H]3C[C@@H]2CN3c2cc(C(F)(F)F)ccn2)nc1
AC50 [1]: 2.63 µM (active) | AC50 [2]: 1.18 µM (active) | AC50 [3]: 0.742 µM (active) | AC50 [5]: 1.48 µM (active)

COCCOc1nc(-c2ccc(Cl)c(Cl)c2)n(-c2ccc(NC(=O)CCl)cc2)n1
AC50 [1]: 1.32 µM (active) | AC50 [2]: 2.63 µM (active) | AC50 [3]: 2.95 µM (active) | outcome [4]: inactive | AC50 [5]: 2.63 µM (active) | outcome [6]: inactive | fold change [7, 10]: 1.14 (inactive) | fold change [7, 11]: 0.519 | cell count [7, 12]: 3760 | cell count [7, 13]: 3290 | z-score [8, 14]: -0.782 (inactive) | z-score [8, 15]: -7.88 | viability ([9]; at 0.000305 µM, OCI-C5x cells, with rucaparib 10 µM, 100% = cells with rucaparib alone): 125% (inactive) | viability ([9]; at 0.000305 µM, OCI-C5x cells, without rucaparib): 115% (inactive) | viability ([9]; at 0.000305 µM, OCI-P5x cells, with rucaparib 20 µM, 100% = cells with rucaparib alone): 104% (inactive) | viability ([9]; at 0.000305 µM, OCI-P5x cells, without rucaparib): 105% (inactive) | viability ([9]; at 0.00122 µM, OCI-C5x cells, with rucaparib 10 µM, 100% = cells with rucaparib alone): 131% (inactive) | viability ([9]; at 0.00122 µM, OCI-C5x cells, without rucaparib): 104% (inactive) | viability ([9]; at 0.00122 µM, OCI-P5x cells, with rucaparib 20 µM, 100% = cells with rucaparib alone): 93.4% (active) | viability ([9]; at 0.00122 µM, OCI-P5x cells, without rucaparib): 103% (inactive) | viability ([9]; at 0.00488 µM, OCI-C5x cells, with rucaparib 10 µM, 100% = cells with rucaparib alone): 131% (inactive) | viability ([9]; at 0.00488 µM, OCI-C5x cells, without rucaparib): 113% (inactive) | viability ([9]; at 0.00488 µM, OCI-P5x cells, with rucaparib 20 µM, 100% = cells with rucaparib alone): 105% (inactive) | viability ([9]; at 0.00488 µM, OCI-P5x cells, without rucaparib): 99.8% (active) | viability ([9]; at 0.0195 µM, OCI-C5x cells, with rucaparib 10 µM, 100% = cells with rucaparib alone): 114% (inactive) | viability ([9]; at 0.0195 µM, OCI-C5x cells, without rucaparib): 106% (inactive) | viability ([9]; at 0.0195 µM, OCI-P5x cells, with rucaparib 20 µM, 100% = cells with rucaparib alone): 103% (inactive) | viability ([9]; at 0.0195 µM, OCI-P5x cells, without rucaparib): 100% (inactive) | viability ([9]; at 0.0781 µM, OCI-C5x cells, with rucaparib 10 µM, 100% = cells with rucaparib alone): 125% (inactive) | viability ([9]; at 0.0781 µM, OCI-C5x cells, without rucaparib): 111% (inactive) | viability ([9]; at 0.0781 µM, OCI-P5x cells, with rucaparib 20 µM, 100% = cells with rucaparib alone): 95.6% (active) | viability ([9]; at 0.0781 µM, OCI-P5x cells, without rucaparib): 97.3% (active) | viability ([9]; at 0.313 µM, OCI-C5x cells, with rucaparib 10 µM, 100% = cells with rucaparib alone): 124% (inactive) | viability ([9]; at 0.313 µM, OCI-C5x cells, without rucaparib): 112% (inactive) | viability ([9]; at 0.313 µM, OCI-P5x cells, with rucaparib 20 µM, 100% = cells with rucaparib alone): 96.8% (active) | viability ([9]; at 0.313 µM, OCI-P5x cells, without rucaparib): 90.6% (active) | viability ([9]; at 1.25 µM, OCI-C5x cells, with rucaparib 10 µM, 100% = cells with rucaparib alone): 97.1% (active) | viability ([9]; at 1.25 µM, OCI-C5x cells, without rucaparib): 112% (inactive) | viability ([9]; at 1.25 µM, OCI-P5x cells, with rucaparib 20 µM, 100% = cells with rucaparib alone): 86.3% (active) | viability ([9]; at 1.25 µM, OCI-P5x cells, without rucaparib): 86.9% (active) | viability ([9]; at 5 µM, OCI-C5x cells, with rucaparib 10 µM, 100% = cells with rucaparib alone): 2.67% (active) | viability ([9]; at 5 µM, OCI-C5x cells, without rucaparib): 92.5% (active) | viability ([9]; at 5 µM, OCI-P5x cells, with rucaparib 20 µM, 100% = cells with rucaparib alone): 1.14% (active) | viability ([9]; at 5 µM, OCI-P5x cells, without rucaparib): 6.27% (active)

N#Cc1c(N)nc(N)nc1N[C@H](c1nc2c(F)ccc(Cl)c2c(=O)n1-c1cccnc1)C1CC1
AC50 [1]: 18.6 µM (active) | AC50 [2]: 13.2 µM (active) | AC50 [3]: 11.8 µM (active)

Cc1c[nH]c2ncnc(N3CCC(CN)(C(=O)Nc4cccc(OC(=O)N(C)C)c4)CC3)c12
outcome [1]: inactive | AC50 [2]: 11.8 µM (active) | AC50 [3]: 16.6 µM (active)

CC#CC(=O)N1CCC[C@H]1c1nc(-c2ccc(C(=O)Nc3ccccn3)cc2)c2c(N)nccn12
outcome [1]: inactive | outcome [2]: inactive | outcome [3]: inactive | outcome [5]: inactive

CCc1cc2c(c(OCC(F)(F)F)c(C(=O)NC3CCN(C(=O)CO)CC3)n2C)c(=O)n1CC(=O)c1ccccc1
outcome [1]: inactive | outcome [2]: inactive | outcome [3]: inactive | outcome [5]: inactive

COc1ccc(S(=O)(=O)NCc2ccc(C(=O)NCCc3ccc(Cl)cn3)cc2)cc1
outcome [1]: inactive | outcome [2]: inactive | outcome [3]: inactive | outcome [5]: inactive
